Screening data as filed in PubChem BioAssay.
DT40 TDP1 no CPT = qHTS for Inhibitors of human tyrosyl-DNA phosphodiesterase 1 (TDP1): qHTS in cells in absence of CPT; DT40 Tdp1-/- hTDP1 cells, no CPT, ATP luminescence, 48 h; Potency, µM (top dose mostly 46.2 µM), for inactives: at the highest dose activity change, negative = growth inhibition, usual class: inhibitors; 15% of 420,000 active; further: potency means the concentration at half of the fitted maximal effect; nearly all actives have a fitted effect of over 55% in size
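Growth kinetics read by CellTiter-Glo luminescence after ≥48 hr at 37 °C. Cells: DT40 Tdp1-/- stably carrying human TDP1, 400 per well, compound exposure in the absence of CPT (DMSO vehicle).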
TDP1 cell CPT = DT40-hTDP1 cell growth loss with CPT; chicken DT40 Tdp1-/-;hTDP1 cells + 20 nM CPT, ATP luminescence, 48 h; Potency, µM (doses to about 46.2 µM), without a hit: at the top dose activity change, negative = growth inhibition, usual class: inhibitors; 12% of 420,000 active; AID 686979; further: potency means the concentration at half of the fitted maximal effect; nearly all actives have a fitted effect of over 55% in size
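Chicken DT40 Tdp1-/- cells stably complemented with human TDP1 were seeded at 400 cells/well in medium containing 20 nM camptothecin, exposed to pin-transferred compounds, and grown at 37 °C for at least 48 hr. Viability was read as ATP luminescence.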
TDP1 inh = inhibitors of human tyrosyl-DNA phosphodiesterase TDP1; Q9NUW8; recombinant TDP1, AlphaScreen DNA substrate cleavage; Potency, µM (doses to about 130 µM), without a hit: at the top dose activity change, negative = inhibition, actives largely listed as inhibitors; 0.28% of 350,000 active; further: potency means the concentration at half of the fitted maximal effect; nearly all actives have a fitted effect of over 40% in size
Target sequence (Q9NUW8 whole entry, looked up): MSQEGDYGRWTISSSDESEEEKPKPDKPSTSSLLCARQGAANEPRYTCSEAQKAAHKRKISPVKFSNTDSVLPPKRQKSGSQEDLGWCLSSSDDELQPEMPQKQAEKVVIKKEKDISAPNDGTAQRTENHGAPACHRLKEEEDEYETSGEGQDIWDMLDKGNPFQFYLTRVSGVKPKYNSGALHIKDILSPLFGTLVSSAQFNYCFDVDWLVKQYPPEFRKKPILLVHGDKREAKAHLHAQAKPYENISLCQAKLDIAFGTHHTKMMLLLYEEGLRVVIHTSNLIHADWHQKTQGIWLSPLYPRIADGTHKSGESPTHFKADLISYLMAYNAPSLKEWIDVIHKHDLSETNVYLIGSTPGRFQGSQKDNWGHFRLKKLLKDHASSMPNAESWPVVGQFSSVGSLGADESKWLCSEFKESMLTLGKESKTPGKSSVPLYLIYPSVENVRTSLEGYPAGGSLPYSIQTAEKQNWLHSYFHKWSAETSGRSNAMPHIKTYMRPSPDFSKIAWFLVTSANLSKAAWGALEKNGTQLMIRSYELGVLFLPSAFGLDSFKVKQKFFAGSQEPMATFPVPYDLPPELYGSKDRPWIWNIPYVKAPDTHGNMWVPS
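Recombinant E. coli-expressed Tdp1 (1 nM) preincubated with compound 15 min at RT, then 5'-biotin/3'-phosphotyrosine-FITC DNA substrate (15 nM) added for 5 min. AlphaScreen beads (10 ug/ml) added, 10 min RT; tyrosine-FITC cleavage read as signal loss.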
ELG1 repair inh = ELG1-dependent DNA repair inhibition; 2.3% of 330,000 active; AID 504467; Potency, µM (top dose mostly 46.1 µM), without a hit: at the top dose activity change, negative = inhibition, usual class: inhibitors; HEK293T ELG1-luciferase reporter, luminescence, 16 h; DNA damage induced by 5-fluorouridine; further: potency means the concentration at half of the fitted maximal effect; nearly all actives have a fitted effect of over 55% in size
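In this reporter screen, reduction of luminescence relative to DMSO vehicle indicated activity. Compounds and 5-fluorouridine were added together to 2,000 cells per well, incubated for 16 hr at 37 °C, then developed with ONE-Glo.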
Giardia killer = kills Giardia lamblia; activity change, % at 7.66 µM, hits read low; Giardia lamblia trophozoite viability; 0.15% of 340,000 active; in the data active means activity change below about -80%; inconclusive means between about -30% and that limit;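 further: parasites exposed to compound for two days anaerobically before the ATP read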
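Luminescent ATP signal served as the viability read-out, measured 15-30 min after adding ATP detection reagent to trophozoites that had been incubated with compounds for 48 hrs at 37 deg C anaerobically at 100 cells/well.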
IL1B secr inh = inhibitors of inflammasome signaling (IL-1 beta secretion); 4.7% of 360,000 active; THP-1 LPS/ATP IL-1B secretion, AlphaLISA, 16 h; hits give low values; AID 743279; activity change, % at 57.5 µM; in the data active means activity change below about -50%; inconclusive means mostly about -30% to -49%
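Secreted IL-1B measured by AlphaLISA bead assay after 16 h compound exposure of THP-1 cells; compounds (final up to 57.5 uM) added 1 h before LPS (250 ng/mL) and ATP (1.25 mM) stimulation; lower signal means less secretion.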
Numbers without * were called inactive; i = inactive; ? = inconclusive; nt = no result given; [ ] = dose if it differs, or a comment. Hits are enriched below; roughly 19% of the tested compounds scored in any of these assays. Unless noted, the call rests on the fitted dose curve; in most records, active means well fitted curve in the direction sought with a large enough effect; inconclusive means small, poorly fitted or top-dose-only effect, or another doubt; inactive means no such curve, though single readings can be large; an effect the other way counts as inactive or inconclusive. On the % scale 0 is the no-effect control and ±100 the full control effect.

SMILES | DT40 TDP1 no CPT | TDP1 cell CPT | TDP1 inh | ELG1 repair inh | Giardia killer | IL1B secr inh
C=CCOC(=O)COc1cc(C)cc2oc(=O)c3c(c12)CCC3 | -7% | -6% | 0% | ? | 0 | -24
CCC[C@H](N[C@@H](CCC)[C@H](O)c1ccccc1)[C@H](O)c1ccccc1 | 23µM* | 26µM* | nt | nt | 10 | -58*
COc1ccc2c3c1O[C@H]1[C@@H](O)C=C[C@H]4[C@@H](C2)N(C)CC[C@@]341 | 0%[92.5 µM] | -8%[92.5 µM] | nt | nt | nt | nt
C[C@]12CC[C@@H]3c4ccc(OC(=O)N(CCCl)CCCl)cc4CC[C@H]3[C@@H]1CC[C@@H]2OP(=O)(O)O | -3% | 3% | nt | nt | nt | nt
COC(=O)C1=C(c2ccc(-c3ccccc3)c(F)c2)C[C@@H]2CC[C@H]1N2C(=O)NCCO | 21µM* | ? | 1% | -3% | 20 | -6
CN(C)c1ccc(-[n+]2c(-c3ccccc3)cc(-c3ccccc3)cc2-c2ccccc2)cc1 | 0.41µM* | 0.33µM* | 3% | 4.6µM* | 0 | -92*
O=c1c2ccc(Cl)cc2[nH]c(=S)n1-c1cccnc1 | -5% | -9% | -8% | 2% | 8 | -12
CC(=O)c1ccc(-c2ccccc2)cc1 | -10% | -9% | 3% | ? | 4 | -18
O=C(NN=Cc1ccc(O)c(O)c1)c1ccccc1 | 23µM* | 23µM* | nt | nt | nt | 0
COc1cc(OC)cc(C(=O)Nc2ccc(Cl)cc2C(=O)c2ccccc2Cl)c1 | -25% | -16% | 0%[12.3 µM] | nt | nt | nt
C[C@H]1CC[C@]2(NC1)O[C@H]1C[C@H]3[C@@H]4CC[C@H]5C[C@@H](O[C@@H]6O[C@H](CO)[C@H](O[C@@H]7O[C@H](CO)[C@@H](O)[C@H](O[C@@H]8OC[C@@H](O)[C@H](O)[C@H]8O)[C@H]7O[C@@H]7O[C@H](CO)[C@@H](O)[C@H](O)[C@H]7O)[C@H](O)[C@H]6O)CC[C@]5(C)[C@H]4CC[C@]3(C)[C@H]1[C@@H]2C | 1.7µM* | 1.9µM* | nt | nt | nt | nt
CCCCC[C@@H]1CCCCC[C@@H](O)C[C@H](O)[C@H](O)/C=C/C(=O)O1 | ? | ? | nt | nt | nt | 13
CCOc1cccc(CC(=O)NCc2ccc3c(c2)CCN3C(=O)c2cccc(C)c2)c1OCC | 21µM* | 21µM* | 4% | nt | nt | nt
COc1cc(OC)c(OC)cc1CNCCc1cccc(F)c1 | ? | -27% | nt | -3% | -16 | -17
Cc1n[nH]c(C)c1CCCCOc1ccc([N+](=O)[O-])cc1 | ? | 15µM* | nt | 9% | 13 | 12
Cc1cc(C)c(-n2c(O)c(/C=N/NC(=O)c3ccncc3)c(=O)[nH]c2=O)c(C)c1 | -4% | 18% | nt | 0% | -1 | 27
CN1C[C@H](C(=O)N[C@]2(C)O[C@@]3(O)C4CCCN4C(=O)[C@H](Cc4ccccc4)N3C2=O)C[C@@H]2c3cccc4[nH]cc(c34)C[C@H]21 (stereo not given in full) | ? | ? | -3%[56.1 µM] | nt | nt | nt
Cc1ccc(C)c(-n2c(C)nc3ccccc3c2=O)c1 | ? | ? | nt | 0% | 5 | 13
COc1cccc(NC(=O)c2ccc3c(=O)n4nc(Nc5ccccc5OC)sc4nc3c2)c1 | 4.6µM* | 5.8µM* | -8% | nt | nt | nt
CCn1c(=O)oc2cc(NC(=O)CCl)ccc21 | 15µM* | 12µM* | 3% | ? | 10 | -100*
CCC(=O)[C@@H](C)[C@@H](O)[C@H](C)C[C@@H](C)C1OC(=O)C[C@@]2(O)CC=C(C)C(O2)C(C)=CCCC[C@H](O[C@H]2C[C@@H](OC(N)=O)[C@H](O)[C@@H](C)O2)C=C[C@H](C)C[C@H]1C (stereo not given in full) | 0.52µM* | 0.46µM* | nt | nt | nt | -21
COC(=O)C1=C(c2ccccc2OCc2ccccc2)C[C@@H]2CC[C@H]1N2C(=O)NC1CCN(Cc2ccccc2)CC1 | 23µM* | ? | 4% | ? | 32 | -65*
CCOc1ccc(CN(CCc2ccc3c(c2)OCO3)Cc2cccc(Br)c2)cc1 | ? | 2.1µM* | -1%[12.3 µM] | nt | nt | nt
CCCCn1c(=O)c(C(=O)Nc2ccc(C)cn2)c(O)c2ccccc21 | 9.2µM* | 13µM* | nt | 14% | 5 | 14
CSc1nn(-c2ccc(C(=O)OCC(=O)NC(=O)NC(C)C)cc2)c(=S)s1 | ? | -21% | 6% | ? | 13 | -13
SMILES | DT40 TDP1 no CPT | TDP1 cell CPT | TDP1 inh | ELG1 repair inh | Giardia killer | IL1B secr inh
CN1C(C(=O)N2CCC3(CC2)OCCO3)=CC(c2ccc(F)cc2)=NS1(=O)=O | -17% | -6% | 4% | -3% | -7 | 0
O=C(Nc1ccc2c(c1)OCCO2)c1cccn(Cc2ccccc2)c1=O | ? | ? | 5% | nt | nt | nt
COc1cc(CN2CC3CC(C2)c2cccc(=O)n2C3)cc(OC)c1OC (stereo not given) | -2% | -4% | -1% | 4% | -8 | -14
CN(Cc1cccc(-c2ccncc2)c1)C(=O)Oc1ccc([N+](=O)[O-])cc1 | 16µM* | 21µM* | nt | nt | nt | -26
COC(=O)C1=C(c2ccc(F)cc2OCc2ccccc2)C[C@@H]2CC[C@H]1N2C(=O)NCCO | -19% | 3% | 0% | 19% | 1 | 13
COc1ccc2c(c1)c(=O)c(C(=O)c1ccc(Cl)cc1)cn2CC(=O)Nc1ccc2c(c1)OCCO2 | 21µM* | 18µM* | 4% | nt | nt | nt
O=c1c2ccccc2nc(/C=C\c2ccccc2F)n1-c1ccc(O)cc1 | ? | ? | 8% | nt | nt | nt
COc1ccc(Nc2nc(N)nc(CSc3nc4ccccc4s3)n2)cc1 | 16µM* | 15µM* | nt | nt | nt | nt
CC/C(=C\C=C\[C@@H]1C=C[C@@H]2CCC[C@H]2[C@@H]1C(=O)c1ccc[nH]1)[C@@H]1O[C@@H]([C@@H](C)C(=O)O)CC[C@@H]1C | 5.8µM* | 7.3µM* | 2% | -15% | -4 | 0
Cc1[nH]c2ccc(Cl)cc2c1C1=CCNCC1 | nt | nt | 11% | nt | nt | nt
CC1CC(O)[C@]2(O)[C@]13CC(=O)OC[C@@]2(C)[C@@](C)(O)C(=O)C3 (stereo not given in full) | 25% | 5% | 12%[56.1 µM] | nt | nt | nt
COC(=O)C1=C(c2ccc(F)cc2OCc2ccccc2)C[C@@H]2CC[C@H]1N2C(=O)NC1CCN(Cc2ccccc2)CC1 | 23µM* | 8.2µM* | 3% | -29% | -6 | ?
CCCCCn1c(=O)c(C(=O)Nc2ccncc2)c(O)c2ccccc21 | nt | nt | 3% | ? | nt | nt
CCCCC[C@@H]1CCCCC[C@H](O)C[C@H](O)[C@@H](O)/C=C/C(=O)O1 | ? | ? | nt | nt | nt | 0
CCN1CCN(/C=N/c2nc(C)cs2)CC1 | 1% | -10% | 8% | ? | 3 | 15
C[C@H]1CN(C2CCC(C#N)(c3ccc(F)cc3)CC2)CC[C@@]1(C(=O)O)c1ccccc1 (stereo not given in full) | nt | nt | 2%[56.1 µM] | nt | nt | nt
CCN(N=O)C(N)=O | nt | nt | 8% | nt | nt | nt
COC(=O)C(Cl)C(=O)OC | 1% | 0% | nt | nt | nt | nt
C[N+](C)(C)CCCl | nt | nt | 5% | nt | nt | nt
O=P1(Oc2ccccc2)CC=CC(COC(c2ccccc2)(c2ccccc2)c2ccccc2)O1 (stereo not given) | nt | nt | 7% | nt | -6 | nt
Cn1c(O)c(C(=Nc2ccccc2)SCc2ccc(Cl)cc2)c(=O)n(C)c1=O | 3.3µM* | 4.6µM* | nt | ? | 0 | 15
NCCCC[C@H](N[C@@H](CCc1ccccc1)C(=O)O)C(=O)N1CCC[C@H]1C(=O)O | ? | -2% | 12%[21 µM] | 4% | -2 | 5
